Measured values as given in PubChem BioAssay (NCI).
The panel holds about 79,000 compounds, 15% with a hit somewhere; the sample as a whole holds those more often. Active and inactive are the calls of the source. Rule as the data show it: active = growth inhibition above about 70%; inactive = the rest.

Key:
[1] = NCI Yeast Anticancer Drug Screen. Data for the rad50 strain (AID 155);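 also: 0% = growth of vehicle-only cultures of the same strain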; settings: S. cerevisiae rad50 strain growth inhibition; at 50.0 µM; stronger effect = higher value
Outline: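 Growth of the mutant yeast was measured after compound exposure and referenced to vehicle-treated cultures.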

[2] = NCI Yeast Anticancer Drug Screen. Data for the mec2-1 strain (AID 157); settings: S. cerevisiae mec2-1 strain, at 50.0 µM, stronger effect = higher value
Outline: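 Growth inhibition is read against vehicle-treated controls after compound exposure of the mec2-1 yeast strain, which is defective in DNA damage repair or cell cycle control.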

[3] = NCI Yeast Anticancer Drug Screen. Data for the sgs1 mgt1 strain (AID 161);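 also: 0% = growth of cultures given vehicle only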; settings: S. cerevisiae sgs1 mgt1 strain, at 50.0 µM, stronger effect = higher value
Outline: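 Compounds are added to genetically altered yeast, and growth is compared with cultures given vehicle alone to give percent inhibition.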

[4] = NCI Yeast Anticancer Drug Screen. Data for the cln2 rad14 strain (AID 165);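 also: 0% = growth equal to vehicle treated cultures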; settings: S. cerevisiae cln2 rad14 strain, at 50.0 µM, stronger effect = higher value
Outline: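 Growth inhibition, relative to vehicle-treated controls, is the read-out. The test organism is a yeast strain with defined genetic alterations, cln2 rad14.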

[5] = NCI Yeast Anticancer Drug Screen. Data for the bub3 strain (AID 167); settings: S. cerevisiae bub3 mutant strain, at 50.0 µM, stronger effect = higher value
Outline: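 Whole-cell yeast assay. The mutant strain was incubated with compounds, and growth inhibition was determined by comparison with vehicle-treated cells.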

[6] = NCI Yeast Anticancer Drug Screen. Data for the mlh1 rad18 strain (AID 175); settings: S. cerevisiae mlh1 rad18 strain growth inhibition; at 50.0 µM; stronger effect = higher value
Outline: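 Cells of a genetically altered yeast strain, deficient in DNA damage repair, were treated with compound. Their growth was then compared with that of vehicle-treated cultures to give inhibition.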

Measured: growth inhibition

Cc1c2ccncc2c(C)c2c1[nH]c1ccccc12
active: [1] 91.2% | [2] 89.5% | [3] 90.5% | [4] 84.9% | [5] 89.6% | [6] 90.7%

O=[N+]([O-])c1cccc2ncccc12
inactive: [1] -2.95% | [2] -14.4% | [3] 18.4% | [4] -6.55% | [5] 17.7% | [6] 9.3%

COCCOC(=O)NCP(Cl)(CNC(=O)OCCOC)(CNC(=O)OCCOC)CNC(=O)OCCOC
inactive: [1] -11.6% | [2] -4.85% | [3] -29.8% | [4] -19.7% | [5] -1.75% | [6] -5.75%

O=P(c1ccccc1)(c1ccccc1)c1ccccc1.O=P(c1ccccc1)(c1ccccc1)c1ccccc1.O=S(=O)(O)O.[Fe]
inactive: [1] -8.3% | [2] 3.45% | [3] 9.35% | [4] 17.6% | [5] 23.6% | [6] 8.2%

CCCCC(CC)COP(=S)(S)OCC(CC)CCCC.[Sn] (stereo not given)
inactive: [1] -7.7% | [2] -10.4% | [3] -6.5% | [4] -46.9% | [5] 13.8% | [6] -7.7%

CC(C)c1cccc(C(C)C)c1NC(=O)/C(CC(=O)CC(c1ccccc1)c1c(O)c2ccccc2oc1=O)=N/O (stereo not given)
inactive: [1] -45.5% | [2] 4.85% | [3] 19.1% | [4] -32.1% | [5] -15.8% | [6] 18.3%

Cc1ccc(-n2c(=O)[nH]c3ccccc3c2=O)cc1[N+](=O)[O-]
inactive: [1] 12.9% | [2] 12.3% | [3] 33% | [4] 23.2% | [5] 35.4% | [6] 26.6%

COc1ccc2nc3c4ccccc4scc-3c2c1
active: [1] 99.4% | [2] 99.5% | [3] 99.5% | [4] 99.2% | [5] 99.2% | [6] 99.3%

COC(N)=O
inactive: [1] -15.6% | [2] -10.2% | [3] -16.9% | [4] -15.9% | [5] -2.6% | [6] -8.3%

COc1ccc(C(=O)O[C@H]2CC[C@@]3(C)[C@@H]4CC[C@H]5[C@]6(O)C[C@H](O)[C@@]7(O)[C@@H](CN8C[C@@H](C)CC[C@H]8[C@@]7(C)O)[C@]6(O)C[C@@]53OC24O)cc1OC
inactive: [1] -16.7% | [2] -32% | [3] -28.9% | [4] 6.4% | [5] -28.8% | [6] -5.15%

CCCCCCP(=O)(CCCCCC)CCCCCC (tested in a mixture with another compound)
inactive: [5] 62%
active: [1] 77.3% | [2] 83.6% | [3] 87.5% | [4] 78.6% | [6] 84.2%

O=[As]c1ccc2c(c1)NC(O)=CO2 (stereo not given)
inactive: [1] 21.9% | [2] 38.6% | [3] 20.7% | [4] 27.9% | [5] 20.4% | [6] 32.5%

O=C(O)c1cc(Cl)nc(Cl)c1
inactive: [1] -2.1% | [2] 22% | [3] 2.05% | [4] -26.2% | [5] 17.4% | [6] -14.8%

CCOC(=O)OC1(c2ccccc2)CCN(C)CC1
inactive: [1] -12.2% | [2] 5.75% | [3] -4.55% | [4] 34.3% | [5] 21.4% | [6] 21.4%

COc1cc(C(O)CN)cc(OC)c1OC (stereo not given)
inactive: [1] -12.9% | [2] 2.2% | [3] -6.55% | [4] -7.35% | [5] -3.35% | [6] -6.8%

COc1ccc(O)c2c(=O)c3c(OC)cc4c(c3oc12)[C@@H]1C=CO[C@@H]1O4
inactive: [1] 16.6% | [2] -29.6% | [3] 17.5% | [4] -2.9% | [5] -9.65% | [6] 9.2%

c1ccc(NNc2ccccc2)cc1
inactive: [1] 8.5% | [2] 1.7% | [3] 0.95% | [4] -14.1% | [5] -6.15% | [6] -5.65%

c1ccc2c(c1)ccc1sc3c([n+]12)CCC3
inactive: [1] -0.9% | [2] -5.65% | [3] -18.2% | [4] -14.5% | [5] 2.4% | [6] -5.3%

O=C(OC12CCN(CC1)CC2)c1ccccc1
inactive: [1] -7.55% | [2] 8.6% | [3] 4.25% | [4] -50.2% | [5] 8.15% | [6] 0.5%

CC(C)N(C(C)C)[PH+]1O[PH+](N(C(C)C)C(C)C)O[PH+](N(C(C)C)C(C)C)O[PH+](N(C(C)C)C(C)C)O[PH+](N(C(C)C)C(C)C)O1.[C-]#[O+].[C-]#[O+].[C-]#[O+].[C-]#[O+].[C-]#[O+].[C-]#[O+].[C-]#[O+].[Cr].[Cr] (stereo not given)
inactive: [1] 17.7% | [2] -5.45% | [3] -14.5% | [4] -0.75% | [5] 2.8% | [6] -3.8%

ClCCCN1CCN(c2ccccc2Cl)CC1
inactive: [1] 9.35% | [2] -16.7% | [3] 7.45% | [4] 7.45% | [5] 1.15% | [6] -7.8%

CC(C)(C#N)O[N+](=O)[O-]
inactive: [1] 0.1% | [2] 7.3% | [3] -4.7% | [4] -16.8% | [5] -0.7% | [6] 0.2%

O=C1NC(=O)C(=Cc2ccco2)C(=O)N1
inactive: [1] -4.4% | [2] -26.4% | [3] -7.85% | [4] 5.65% | [5] -31.6% | [6] -3.3%

CCOP(=O)(CC#N)OCC
inactive: [1] -6.85% | [2] -11.7% | [3] -7.05% | [4] -6.4% | [5] 2.7% | [6] 0%

COc1ccc(C(C)(C)CC(C)(C)C)cc1
inactive: [1] 39% | [2] 2.55% | [3] 32.8% | [4] 12.1% | [5] 6.1% | [6] -0.85%

CCC(C)OP(=S)(S)OC(C)CC.[Zn+2] (stereo not given)
inactive: [1] 1.8% | [2] 22.3% | [3] -6% | [4] -5.55% | [5] 25.2% | [6] -5.95%

ClC1=C(Cl)C2(Cl)C3C4CC(C5OC45)C3C1(Cl)C2(Cl)Cl (stereo not given)
inactive: [1] 27.4% | [2] -16.6% | [3] 1.25% | [4] 15.5% | [5] 9.75% | [6] -6.8%

C=C(Nc1nc2ccc(C)cc2s1)C(=O)C(CC)C(=O)C(CC)CC1C(=O)NC(=O)NC1=O (stereo not given)
inactive: [1] -23.4% | [2] -13.6% | [3] 4.35% | [4] -31.8% | [5] -32.6% | [6] -0.2%

O=C(O)C(=O)O.[Co].[NH-]CC[NH-].[NH-]CC[NH-]
inactive: [1] 4.9% | [2] 13.4% | [3] 6.65% | [4] -12.8% | [5] 22.4% | [6] 12.8%

COc1ccc(C(O)(C(=O)O)c2ccc(OC)c(OC)c2)cc1OC
inactive: [1] 5.6% | [2] -1.25% | [3] -1.7% | [4] -13.9% | [5] 8% | [6] 0.2%

CCOC(=O)N(NC(=O)c1ccc(N(CCCl)CCCl)cc1)C(C)=O
inactive: [1] 6.2% | [2] 8.95% | [3] 3.15% | [4] -15.5% | [5] 5.65% | [6] 30.9%

CC(C)(C)N1OC1c1cccc(Cl)c1 (stereo not given)
inactive: [1] 29.6% | [2] 29.4% | [3] 10.8% | [4] 11.9% | [5] -2.85% | [6] 36.5%

CN1CN(c2ccccc2)C2(CCN(CCCN(C)c3ccc(F)cc3)CC2)C1=O
inactive: [1] 0.1% | [2] -0.4% | [3] 6.35% | [4] 5.85% | [5] 3.35% | [6] 17.3%

COc1ccc(CC(N)c2nn[nH]n2)cc1 (stereo not given)
inactive: [1] 4.1% | [2] -1% | [3] -1.1% | [4] -23.1% | [5] 8.15% | [6] -1.75%

CC1(C)OP(=O)(c2ccccc2)C=C1Br (stereo not given)
inactive: [1] -39.9% | [2] -9.4% | [3] -23.4% | [4] -11.8% | [5] -2.75% | [6] -3.7%

O=[N+]([O-])c1ccc2c(c1)[O][Sn]([I])([I])[O]2
inactive: [1] -6% | [2] -3.95% | [3] 8.8% | [4] 6.7% | [5] 1.95% | [6] -3.9%

CCOP(=O)(OCC)OP(=O)(OCC)OCC
inactive: [1] -9.35% | [2] -29.6% | [3] -42.7% | [4] -10.1% | [5] -49.4% | [6] -13.4%

C1=CC2CCC1C2
inactive: [1] 15.5% | [2] 3.75% | [3] -7.1% | [4] -52% | [5] -5.65% | [6] 7.85%

O=S(=O)(O)C(Br)(Br)Br
inactive: [1] 29.4% | [2] 5.3% | [3] 23.6% | [4] -26.9% | [5] 7.25% | [6] 28.2%

Oc1ccc(Cl)cc1Br
inactive: [1] -2.4% | [2] -14.6% | [3] -1.1% | [4] 12% | [5] -23.4% | [6] -0.15%
